Reference: PubChem BioAssay AID1159580 (chemical genetic matrix, 2015)
In all, about 5,500 compounds went through this assay and about 2,000 (36%) were called active. Not shown: some 18% with an inconclusive outcome. Rule as the data show it: active = normalized growth mostly below about 0.91 (no sharp cut-off); inconclusive = no clear call, values can overlap the other calls; inactive = mostly above about 0.92. Some of the results follow.

Assay: chemical genetic growth profiling, strain panel (AID 1159580);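 also: tested at 20 µM; growth read once vehicle control cultures reached saturation at 30 °C; 1 = growth at the plate median or of vehicle wells; lower values mean less growth of the strain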
Conditions: growth OD

Measured: normalized growth

C=CCc1cc(OC)c2c(c1OC)OCO2
inactive: S. cerevisiae deletion strains, locus YJR075W, strain HOC1, active compounds read low 0.928 | S. cerevisiae deletion strains, locus YKL009W, strain mrt4, active compounds read low 0.953 | S. cerevisiae deletion strains, locus YKL085W, strain MDH1 (second series), active compounds read low 0.939 | S. cerevisiae deletion strains, locus YKL085W, strain MDH1, active compounds read low 0.939 | S. cerevisiae deletion strains, locus YKL160W, strain elf1, active compounds read low 0.915 | S. cerevisiae deletion strains, locus YKL190W, strain CNB1, active compounds read low 0.964 | S. cerevisiae deletion strains, locus YKR001C, strain vps1, active compounds read low 0.953 | S. cerevisiae deletion strains, locus YLL001W, strain dnm1, active compounds read low 0.96 | S. cerevisiae deletion strains, locus YLL041C, strain sdh2, active compounds read low 0.947 | S. cerevisiae deletion strains, locus YLR027C, strain aat2, active compounds read low 0.941 | S. cerevisiae deletion strains, locus YLR039C, strain RIC1, active compounds read low 1.03 | S. cerevisiae deletion strains, locus YLR058C, strain SHM2, active compounds read low 0.976 | S. cerevisiae deletion strains, locus YLR113W, strain HOG1, active compounds read low 0.957 | S. cerevisiae deletion strains, locus YLR221C, strain rsa3, active compounds read low 0.948 | S. cerevisiae deletion strains, locus YLR258W, strain gsy2, active compounds read low 0.941 | S. cerevisiae deletion strains, locus YLR262C, strain YPT6 (second series), active compounds read low 0.903 | S. cerevisiae deletion strains, locus YLR262C, strain YPT6, active compounds read low 1.06 | S. cerevisiae deletion strains, locus YLR268W, strain sec22, active compounds read low 1.01 | S. cerevisiae deletion strains, locus YLR330W, strain CHS5, active compounds read low 0.967 | S. cerevisiae deletion strains, locus YLR342W, strain FKS1 (second series), active compounds read low 0.953 | S. cerevisiae deletion strains, locus YLR342W, strain FKS1, active compounds read low 0.932 | S. cerevisiae deletion strains, locus YLR357W, strain rsc2, active compounds read low 1.07 | S. cerevisiae deletion strains, locus YLR370C, strain arc18, active compounds read low 0.924 | S. cerevisiae deletion strains, locus YLR371W, strain rom2, active compounds read low 0.943 | S. cerevisiae deletion strains, locus YLR384C, strain iki3, active compounds read low 0.935 | S. cerevisiae deletion strains, locus YLR418C, strain cdc73, active compounds read low 0.938 | S. cerevisiae deletion strains, locus YML016C, strain PPZ1, active compounds read low 0.988 | S. cerevisiae deletion strains, locus YML032C, strain rad52, active compounds read low 0.987 | S. cerevisiae deletion strains, locus YML120C, strain ndi1, active compounds read low 0.969 | S. cerevisiae deletion strains, locus YMR058W, strain fet3, active compounds read low 0.951 | S. cerevisiae deletion strains, locus YMR078C, strain ctf18, active compounds read low 0.943 | S. cerevisiae deletion strains, locus YMR125W, strain sto1, active compounds read low 0.896 | S. cerevisiae deletion strains, locus YMR223W, strain ubp8, active compounds read low 0.935 | S. cerevisiae deletion strains, locus YMR231W, strain pep5, active compounds read low 1 | S. cerevisiae deletion strains, locus YMR263W, strain SAP30, active compounds read low 0.94 | S. cerevisiae deletion strains, locus YMR307W, strain GAS1, active compounds read low 0.987 | S. cerevisiae deletion strains, locus YNL067W, strain RPL9B, active compounds read low 0.921 | S. cerevisiae deletion strains, locus YNL128W, strain TEP1, active compounds read low 0.971 | S. cerevisiae deletion strains, locus YNL153C, strain GIM3, active compounds read low 0.97 | S. cerevisiae deletion strains, locus YNL183C, strain NPR1, active compounds read low 0.916 | S. cerevisiae deletion strains, locus YNL209W, strain ssb2, active compounds read low 0.962 | S. cerevisiae deletion strains, locus YNL248C, strain rpa49, active compounds read low 0.969 | S. cerevisiae deletion strains, locus YNL250W, strain rad50, active compounds read low 0.967 | S. cerevisiae deletion strains, locus YNL271C, strain bni1, active compounds read low 0.929 | S. cerevisiae deletion strains, locus YNL298W, strain CLA4, active compounds read low 0.96 | S. cerevisiae deletion strains, locus YNL322C, strain KRE1 (second series), active compounds read low 0.933 | S. cerevisiae deletion strains, locus YNL322C, strain KRE1, active compounds read low 0.961 | S. cerevisiae deletion strains, locus YNR049C, strain mso1, active compounds read low 0.942 | S. cerevisiae deletion strains, locus YNR052C, strain pop2, active compounds read low 0.984 | S. cerevisiae deletion strains, locus YOL006C, strain TOP1, active compounds read low 0.589 | S. cerevisiae deletion strains, locus YOL012C, strain htz1 1.06 | S. cerevisiae deletion strains, locus YOL147C, strain pex11, active compounds read low 0.943 | S. cerevisiae deletion strains, locus YOR001W, strain rrp6, active compounds read low 0.949 | S. cerevisiae deletion strains, locus YOR061W, strain CKA2, active compounds read low 0.981 | S. cerevisiae deletion strains, locus YOR069W, strain VPS5, active compounds read low 0.99 | S. cerevisiae deletion strains, locus YOR070C, strain gyp1, active compounds read low 0.982 | S. cerevisiae deletion strains, locus YOR080W, strain dia2, active compounds read low 0.991 | S. cerevisiae deletion strains, locus YOR083W, strain WHI5, active compounds read low 0.951 | S. cerevisiae deletion strains, locus YOR106W, strain vam3, active compounds read low 0.956 | S. cerevisiae deletion strains, locus YOR136W, strain idh2, active compounds read low 0.974 | S. cerevisiae deletion strains, locus YOR144C, strain elg1, active compounds read low 0.952 | S. cerevisiae deletion strains, locus YOR231W, strain MKK1, active compounds read low 0.999 | S. cerevisiae deletion strains, locus YOR265W, strain rbl2, active compounds read low 0.967 | S. cerevisiae deletion strains, locus YOR270C, strain vph1, active compounds read low 0.841 | S. cerevisiae deletion strains, locus YOR290C, strain snf2, active compounds read low 0.926 | S. cerevisiae deletion strains, locus YOR316C, strain cot1, active compounds read low 0.929 | S. cerevisiae deletion strains, locus YPL051W, strain arl3, active compounds read low 0.998 | S. cerevisiae deletion strains, locus YPL055C, strain LGE1, active compounds read low 0.908 | S. cerevisiae deletion strains, locus YPL078C, strain atp4, active compounds read low 0.906 | S. cerevisiae deletion strains, locus YPL106C, strain sse1, active compounds read low 0.987 | S. cerevisiae deletion strains, locus YPL241C, strain CIN2, active compounds read low 0.967 | S. cerevisiae deletion strains, locus YPL256C, strain CLN2, active compounds read low 0.977 | S. cerevisiae deletion strains, locus YPR141C, strain kar3, active compounds read low 0.94 | S. cerevisiae deletion strains, locus YPR163C, strain tif3, active compounds read low 0.968 | S. cerevisiae deletion strains, locus YPR167C, strain met16, active compounds read low 0.939 | S. cerevisiae deletion strains, strain wtn01, active compounds read low 0.933 | S. cerevisiae strains, strain wild type, active compounds read low 0.999
active: S. cerevisiae deletion strains, locus YKL068W, active compounds read low 0.94 | S. cerevisiae deletion strains, locus YKR026C, strain gcn3, active compounds read low 0.909 | S. cerevisiae deletion strains, locus YKR091W, strain srl3, active compounds read low 0.922 | S. cerevisiae deletion strains, locus YLL026W, active compounds read low 0.923 | S. cerevisiae deletion strains, locus YLR102C, strain apc9, active compounds read low 0.923 | S. cerevisiae deletion strains, locus YLR320W, strain mms22, active compounds read low 0.666 | S. cerevisiae deletion strains, locus YML124C, strain tub3, active compounds read low 0.931 | S. cerevisiae deletion strains, locus YMR129W, active compounds read low 0.921 | S. cerevisiae deletion strains, locus YMR205C, strain PFK2, active compounds read low 0.83 | S. cerevisiae deletion strains, locus YNL071W, strain lat1, active compounds read low 0.737 | S. cerevisiae deletion strains, locus YNL233W, strain BNI4, active compounds read low 0.835 | S. cerevisiae deletion strains, locus YNL307C, strain MCK1, active compounds read low 0.862 | S. cerevisiae deletion strains, locus YOR184W, strain ser1, active compounds read low 0.872 | S. cerevisiae deletion strains, locus YPL240C, strain hsp82, active compounds read low 0.927 | S. cerevisiae deletion strains, locus YPR119W, strain clb2, active compounds read low 0.926
